This note sets out measurements from PubChem BioAssay (NCATS).

Several values for one entry are separate records, joined by “and”; a condition that tells them apart may be missing. Equal values may be shown once. Inconclusive results are not listed. Activity calls are given as the source filed them. Unless noted, calls follow the shape of the dose curve; as a rule, active = well fitted curve in the direction sought with a large enough effect; inconclusive = small, poorly fitted or top-dose-only effect, or another doubt; inactive = no such curve, though single readings can be large; an effect the other way counts as inactive or inconclusive.

The nature of experiment [1]: Cell Viability - NIH 3T3 (AID 541).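 Also: plate controls were DMSO alone for no effect and tamoxifen positive control for full effect; nearly all actives have a fitted effect of over 25% in size.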 The note with it: NIH 3T3 cell viability, qHTS; activity change, negative = cytotoxicity: at 92.2 µM (top of the series). The procedure, abridged:
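NIH 3T3 mouse embryo fibroblasts (1000 cells/well) were plated in complete medium and treated with compound for 40 hr at 37 °C. Viability was read as intracellular ATP by CellTiter-Glo luminescence; AC50 values came from Hill-equation fits of concentration-response data.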
On the technique in general: Quantitative high-throughput screening tests each substance at several concentrations.

A short description of experiment [2]: Cell Viability - H-4-II-E (AID 543). Also: % is scaled to controls: 0 for no effect and ±100 for the full control effect; nearly all actives have a fitted effect of over 35% in size. A digest of the protocol:
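Rat hepatoma H-4-II-E cells (1500/well) were plated, incubated 5 hr at 37 °C, then exposed to compounds for 40 hr at 37 °C. Cellular ATP was read by CellTiter-Glo luminescence; AC50 came from Hill-equation fits of concentration-response data.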

The nature of experiment [3]: MultiTox-Fluor Cytotoxicity Assay - LYMP1-001 - Live Cells (AID 947).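 Also: 0% = DMSO only and full inhibition = tetraoctylammonium bromide control.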
Experiment [4] can be described thus: Cell Viability - LYMP2-014 (AID 983).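 Also: plate controls were DMSO only for no effect and 92 µM tetraoctylammonium bromide for full effect; nearly all actives have a fitted effect of over 50% in size.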 The procedure, abridged:
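Human lymphoblastoid cells (2500/well) were pre-incubated 5 hr at 37 C, then exposed to compounds in complete medium for 24 hr at 37 C. Intracellular ATP was read by CellTiter-Glo luminescence after 30 min at room temperature; AC50 from Hill fits.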

Experiment [5] can be described thus: Cell Viability - LYMP2-018 (AID 985).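 Also: compound exposure lasted 24 hr at 37 °C; plate controls were DMSO only for no effect and tetraoctylammonium bromide at 92 µM for full effect; nearly all actives have a fitted effect of over 50% in size.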 The procedure, abridged: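 Human lymphoblastoid cells (2500/well) were pre-incubated 5 hr at 37 C, then exposed to compounds for 24 hr at 37 C in complete medium. Viability was read as intracellular ATP by CellTiter-Glo luminescence; AC50 values came from Hill-equation fits.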
The nature of experiment [6]: Cell Viability - LYMP2-024 (AID 988).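 Also: plate controls were DMSO only for no effect and 92 µM tetraoctylammonium bromide for full effect; nearly all actives have a fitted effect of over 60% in size.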 A digest of the protocol: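 Human lymphoblastoid cells (2500/well) in complete medium were preincubated 5 hr at 37 C, then exposed to compounds for 24 hr at 37 C. Intracellular ATP was read by CellTiter-Glo luminescence; AC50 from Hill-equation fits of concentration-response data.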
Experiment [7] concerns the target Glucocorticoid receptor (Homo sapiens) (UniProt P04150). Kind of experiment: qHTS assay for small molecule agonists of glucocorticoid receptor signaling (AID 588532; active = well fitted curve in the direction sought with a large enough effect in the signal ratio, with a control signal flat; the % refers to the signal ratio;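 also: 100% = dexamethasone at 0.1 µM and 0% = DMSO only wells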). To be noted: HeLa MMTV-bla, beta-lactamase ratio, agonist, 18 h; stronger effect = higher value; percent of dexamethasone control, DMSO zero. A digest of the protocol: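 Using MMTV-bla HeLa cells in medium with 1% stripped FBS and 25 mM HEPES, compounds were titrated and incubated overnight-length (18 h). Beta-lactamase cleavage of CCF4 was quantified by dual-emission fluorescence.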

The target is the same in experiment [8]. Description: qHTS assay for small molecule antagonists of glucocorticoid receptor signaling (AID 588533; active = well fitted inhibition curve with a large enough effect in the signal ratio, with a control signal flat, not every such curve was filed as active; the % refers to the signal ratio;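 also: cells stimulated with 2 nM dexamethasone as agonist; % is scaled to controls: 0 for no effect and ±100 for the full control effect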). A digest of the protocol: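 Antagonist-mode qHTS: compound titrations added to GRE-bla HeLa cells, then dexamethasone 2 nM final; 18 h, 37 C. CCF4 FRET fluorescence normalized to dexamethasone and DMSO; IC50 from Hill fit.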
For experiment [9], the target named is Peroxisome proliferator-activated receptor delta (Homo sapiens) (UniProt Q03181). Description: qHTS assay for small molecule agonists of peroxisome proliferator-activated receptor delta signaling (AID 588534; calls by dose curve;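 also: 0% = DMSO basal wells and 100% = positive control agonist at 10 µM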). A digest of the protocol: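 Cell-based beta-lactamase reporter assay run in agonist mode: cells seeded and incubated 5 hrs at 37 C, compounds added and incubated 18 hrs at 37 C. CCF4 dye fluorescence read after 2 hrs at RT; EC50 and efficacy from Hill fits.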
Chain of Peroxisome proliferator-activated receptor delta (Homo sapiens) (Q03181 whole entry, looked up): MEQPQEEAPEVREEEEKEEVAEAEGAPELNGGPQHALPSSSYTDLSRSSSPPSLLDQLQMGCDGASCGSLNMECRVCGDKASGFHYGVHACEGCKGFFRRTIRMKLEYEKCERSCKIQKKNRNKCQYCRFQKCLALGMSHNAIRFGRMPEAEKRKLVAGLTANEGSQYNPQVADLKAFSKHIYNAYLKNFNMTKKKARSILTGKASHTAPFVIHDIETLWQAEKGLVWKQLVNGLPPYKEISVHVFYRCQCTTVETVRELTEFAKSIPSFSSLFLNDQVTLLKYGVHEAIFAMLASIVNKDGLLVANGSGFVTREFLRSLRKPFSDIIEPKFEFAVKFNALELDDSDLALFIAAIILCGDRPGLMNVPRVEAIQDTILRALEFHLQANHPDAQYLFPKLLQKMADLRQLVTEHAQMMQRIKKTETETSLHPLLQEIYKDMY

Experiment [10] can be described thus: qHTS assay for small molecule antagonists of peroxisome proliferator-activated receptor delta signaling (AID 588535; active = well fitted inhibition curve with a large enough effect in the signal ratio, with a control signal flat, not every such curve was filed as active; the % refers to the signal ratio;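 as to max response: cells co-treated with a PPAR-delta agonist as stimulator during compound exposure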). The note with it: HEK293T PPARd-UAS-bla, beta-lactamase FRET ratio, 18 h; 460 nm channel. The procedure, abridged:
(§1)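 Cell-based beta-lactamase assay in antagonist mode: 4000 HEK293T PPAR-delta-UAS-bla cells per well, 5 hr preincubation then 18 hr compound incubation at 37 C. IC50 obtained by Hill equation fitting.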

The target in experiment [11] is Peroxisome proliferator-activated receptor delta (Homo sapiens) (UniProt Q03181). The description is as above. The procedure, abridged:
as §1

Experiment [12] concerns the target Peroxisome proliferator-activated receptor gamma (Homo sapiens) (UniProt P37231). Kind of experiment: qHTS assay for small molecule antagonists of peroxisome proliferator-activated receptor gamma signaling (AID 588537; active = well fitted inhibition curve with a large enough effect in the signal ratio, with a control signal flat, not every such curve was filed as active; the % refers to the signal ratio;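 also: reporter cells co-stimulated with 50 nM rosiglitazone agonist during compound treatment; % of control where 0% means no effect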). A digest of the protocol: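 Inhibitors of agonist-stimulated UAS-bla reporter activity were sought in HEK293 cells; rosiglitazone (50 nM) defined full signal and DMSO baseline. Curves fitted to Hill model gave IC50 and efficacy.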

Experiment [13] can be described thus: qHTS assay for small molecule agonists of the antioxidant response element (ARE) signaling pathway (AID 651741; active = well fitted activation curve with a large enough effect in the signal ratio; the % refers to the signal ratio; also: % of control where 0% means no effect). A digest of the protocol: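 Seeding 2,000 ARE-bla HepG2 cells per well preceded a 5 h incubation at 37 C/5% CO2 and a 16 h compound exposure at 37 C. Beta-lactamase reporter activity was then quantified by fluorescence after 2 h with LiveBLAzer B/G FRET substrate.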

Experiment [14] can be described thus: qHTS assay for small molecule activators of the nuclear factor-kappa B (NF-kB) signaling pathway (AID 651749; active = well fitted activation curve with a large enough effect in the signal ratio; the % refers to the signal ratio; also: % of control where 0% means no effect). To be noted: NF-kB-bla ME-180 cells, beta-lactamase FRET ratio, 16 h; stronger effect = higher value. The procedure, abridged: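 Stably transfected ME-180 line; NF-kB response element upstream of beta-lactamase. Treatment: compound or DMSO, 16 hr. Detection: fluorescent FRET substrate.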

Experiment [15] is described as follows: qHTS assay for small molecule disruptors of the mitochondrial membrane potential - 5 hr assay (AID 651755; calls by dose curve; also: % is scaled to controls: 0 for no effect and ±100 for the full control effect; nearly all actives have a fitted effect of over 40% in size). A digest of the protocol: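 HepG2, 2,000 cells/well, overnight attach; cpd or DMSO 5 hr, 37C/5% CO2; Mito-MPS 30 min 37C; fluor 490/535 + 540/590 nm.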
Experiment [16] deals with Peroxisome proliferator-activated receptor gamma (Homo sapiens) (UniProt P37231). Kind of experiment: qHTS assay for small molecule agonists of peroxisome proliferator-activated receptor gamma signaling (AID 588536; active = well fitted curve in the direction sought with a large enough effect in the signal ratio, with a control signal flat, not every such curve was filed as active; the % refers to the signal ratio;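 also: 0% = DMSO basal wells and 100% = rosiglitazone at 2 µM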). The procedure, abridged: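 HEK293 UAS-bla reporter line, 1% charcoal/dextran FBS; titration, 16 h, 37 C; CCF4 loading 2 h RT; fluorescence 460/530 nm. Normalized to rosiglitazone 2 uM = 100%, DMSO = 0%.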
Chain of Peroxisome proliferator-activated receptor gamma (Homo sapiens) (P37231 whole entry, looked up): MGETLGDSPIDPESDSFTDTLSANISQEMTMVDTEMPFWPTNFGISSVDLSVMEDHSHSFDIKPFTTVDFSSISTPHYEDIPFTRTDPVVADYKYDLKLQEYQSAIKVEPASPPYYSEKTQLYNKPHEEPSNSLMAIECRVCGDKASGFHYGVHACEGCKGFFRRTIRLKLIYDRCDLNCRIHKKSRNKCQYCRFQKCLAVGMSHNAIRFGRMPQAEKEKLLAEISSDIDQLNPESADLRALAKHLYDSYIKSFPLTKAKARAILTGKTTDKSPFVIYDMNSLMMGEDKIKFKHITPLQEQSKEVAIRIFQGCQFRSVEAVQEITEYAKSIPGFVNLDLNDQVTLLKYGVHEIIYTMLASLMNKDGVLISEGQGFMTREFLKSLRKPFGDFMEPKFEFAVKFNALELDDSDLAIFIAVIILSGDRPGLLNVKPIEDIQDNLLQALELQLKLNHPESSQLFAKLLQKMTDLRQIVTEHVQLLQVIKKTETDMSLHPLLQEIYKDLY

In experiment [17] the target is Voltage-gated inwardly rectifying potassium channel KCNH2 (Homo sapiens) (UniProt Q12809). Kind of experiment: qHTS Assay for Small Molecule Inhibitors of the Human hERG Channel Activity (AID 588834).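 Also: top concentration of the series differs between compounds; % is scaled to controls: 0 for no effect and ±100 for the full control effect; lower thallium flux fluorescence means stronger hERG block; nearly all actives have a fitted effect of over 50% in size.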 A digest of the protocol:
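U2OS cells transduced with hERG via BacMam (MOI ~100), plated 2000/well, loaded with FluxOR thallium dye, compound ~10 min, then stimulation buffer; fluorescence decrease read kinetically; AC50 from Hill fits.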

Experiment [18] is described as follows: qHTS assay for environmental chemicals that activate the Aryl hydrocarbon Receptor (AhR) signaling pathway (AID 651777). Also: % of control where 0% means no effect; nearly all actives have a fitted effect of over 15% in size. To be noted: 1A2-DRE human hepatoma cells, luciferase, 24 h; activation: stronger effect = higher value. The procedure, abridged: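 Measured luciferase activity, read 30 min after One-Glo addition at room temperature, from human hepatoma cells bearing a dioxin response element–CYP1A2 promoter reporter and exposed to compound for 24 hr at 37 C.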

For experiment [19], the target named is Estrogen receptor (Homo sapiens) (UniProt P03372). Description: qHTS assay for small molecule antagonists of estrogen receptor alpha signaling (AID 588513; active = well fitted curve in the direction sought with a large enough effect in the signal ratio, with a control signal flat, not every such curve was filed as active; the % refers to the signal ratio; also: % is scaled to controls: 0 for no effect and ±100 for the full control effect). The procedure, abridged: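 ER-alpha-UAS-bla GripTite HEK 293 cells in medium with 2% charcoal/dextran-treated FBS were preincubated 4 h at 37 C, dosed with compound (1:2 titration), stimulated with 0.5nM 17-beta-estradiol for 18 h, then read by CCF4 beta-lactamase fluorescence.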
Chain of Estrogen receptor (Homo sapiens) (P03372 whole entry, looked up): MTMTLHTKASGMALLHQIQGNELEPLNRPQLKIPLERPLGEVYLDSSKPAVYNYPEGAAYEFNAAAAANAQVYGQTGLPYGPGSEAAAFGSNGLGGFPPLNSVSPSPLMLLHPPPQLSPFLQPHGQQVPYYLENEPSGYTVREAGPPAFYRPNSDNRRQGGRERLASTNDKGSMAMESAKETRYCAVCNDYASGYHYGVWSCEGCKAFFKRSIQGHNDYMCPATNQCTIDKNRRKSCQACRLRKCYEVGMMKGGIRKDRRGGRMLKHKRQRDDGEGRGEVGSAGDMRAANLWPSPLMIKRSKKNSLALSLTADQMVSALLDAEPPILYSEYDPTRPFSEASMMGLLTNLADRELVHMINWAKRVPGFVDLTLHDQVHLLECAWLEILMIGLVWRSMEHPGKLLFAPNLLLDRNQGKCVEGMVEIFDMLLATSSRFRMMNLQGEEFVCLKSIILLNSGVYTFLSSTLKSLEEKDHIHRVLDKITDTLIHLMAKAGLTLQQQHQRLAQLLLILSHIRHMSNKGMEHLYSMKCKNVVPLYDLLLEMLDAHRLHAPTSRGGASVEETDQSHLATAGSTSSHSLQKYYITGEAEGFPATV

Experiment [20] shares this target. Description: qHTS assay for small molecule agonists of estrogen receptor alpha signaling (AID 588514; calls by dose curve;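 also: 0% = vehicle only and 100% = reference agonist; nearly all actives have a fitted effect of over 70% in size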). A digest of the protocol:
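ER-alpha-UAS-bla GripTite HEK 293 cells in medium with 2% charcoal/dextran-treated FBS were treated with compound titrations at 37 C for 18 hrs; beta-lactamase reporter read by CCF4 fluorescence after 2 hrs at RT.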

Chain of Glucocorticoid receptor (Homo sapiens) (P04150 whole entry, looked up): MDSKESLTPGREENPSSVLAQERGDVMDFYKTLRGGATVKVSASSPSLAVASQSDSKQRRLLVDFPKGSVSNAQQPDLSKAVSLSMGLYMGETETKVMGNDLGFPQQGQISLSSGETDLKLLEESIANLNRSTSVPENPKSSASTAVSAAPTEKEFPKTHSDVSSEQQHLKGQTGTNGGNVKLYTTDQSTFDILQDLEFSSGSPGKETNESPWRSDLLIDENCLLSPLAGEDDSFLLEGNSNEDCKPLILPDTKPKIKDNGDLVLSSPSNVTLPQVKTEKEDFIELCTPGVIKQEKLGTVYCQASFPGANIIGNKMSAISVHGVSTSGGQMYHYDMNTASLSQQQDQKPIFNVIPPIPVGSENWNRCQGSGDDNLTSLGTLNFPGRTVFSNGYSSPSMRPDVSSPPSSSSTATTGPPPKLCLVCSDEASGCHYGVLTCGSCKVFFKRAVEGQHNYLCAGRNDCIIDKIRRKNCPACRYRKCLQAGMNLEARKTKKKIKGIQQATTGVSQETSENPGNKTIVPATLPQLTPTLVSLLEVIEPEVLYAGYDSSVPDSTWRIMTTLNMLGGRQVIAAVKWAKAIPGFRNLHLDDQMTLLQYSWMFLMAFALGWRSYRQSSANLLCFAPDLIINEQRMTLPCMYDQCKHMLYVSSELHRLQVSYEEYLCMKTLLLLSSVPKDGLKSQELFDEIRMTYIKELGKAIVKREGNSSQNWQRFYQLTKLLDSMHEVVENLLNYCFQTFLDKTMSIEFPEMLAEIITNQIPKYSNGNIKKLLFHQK
Chain of Voltage-gated inwardly rectifying potassium channel KCNH2 (Homo sapiens) (Q12809 whole entry, looked up): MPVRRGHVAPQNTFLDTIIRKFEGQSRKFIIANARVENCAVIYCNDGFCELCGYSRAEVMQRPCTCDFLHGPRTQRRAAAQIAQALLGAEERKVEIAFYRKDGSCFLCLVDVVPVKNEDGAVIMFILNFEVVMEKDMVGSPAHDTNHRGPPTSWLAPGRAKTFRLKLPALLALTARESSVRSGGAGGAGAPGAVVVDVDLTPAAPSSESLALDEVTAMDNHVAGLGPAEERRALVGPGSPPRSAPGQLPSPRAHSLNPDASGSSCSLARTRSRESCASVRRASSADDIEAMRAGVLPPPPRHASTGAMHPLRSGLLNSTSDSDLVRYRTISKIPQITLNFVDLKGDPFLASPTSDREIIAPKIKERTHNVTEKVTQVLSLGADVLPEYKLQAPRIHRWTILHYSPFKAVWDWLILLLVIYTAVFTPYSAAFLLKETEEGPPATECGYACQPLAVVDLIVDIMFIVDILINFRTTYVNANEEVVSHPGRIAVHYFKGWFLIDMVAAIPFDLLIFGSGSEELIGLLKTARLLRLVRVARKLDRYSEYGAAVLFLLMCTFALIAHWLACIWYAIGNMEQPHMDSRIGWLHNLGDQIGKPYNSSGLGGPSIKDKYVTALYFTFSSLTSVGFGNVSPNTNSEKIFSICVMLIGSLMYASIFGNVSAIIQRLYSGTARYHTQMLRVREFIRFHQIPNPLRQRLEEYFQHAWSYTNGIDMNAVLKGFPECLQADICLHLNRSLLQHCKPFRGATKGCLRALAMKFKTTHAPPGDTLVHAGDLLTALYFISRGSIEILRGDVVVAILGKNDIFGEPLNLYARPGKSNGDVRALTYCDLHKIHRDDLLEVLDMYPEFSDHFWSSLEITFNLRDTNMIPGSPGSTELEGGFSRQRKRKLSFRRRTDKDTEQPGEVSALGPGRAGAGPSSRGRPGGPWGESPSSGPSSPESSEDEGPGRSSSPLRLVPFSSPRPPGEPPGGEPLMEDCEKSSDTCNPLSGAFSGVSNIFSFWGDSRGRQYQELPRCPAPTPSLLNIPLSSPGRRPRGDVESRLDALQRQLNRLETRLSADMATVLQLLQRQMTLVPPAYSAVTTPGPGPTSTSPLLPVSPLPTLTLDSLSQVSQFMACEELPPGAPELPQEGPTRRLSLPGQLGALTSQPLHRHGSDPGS

As for `N#CC(O)c1ccccc1` (configuration not stated), the Potency entry in experiment [1], in experiment [2], in [4], in [5], in [6] and in experiment [12] was “inactive” in each case. Besides, the Potency entry in experiment [13] and in experiment [15] was “inactive” each time. The compound was called inactive in [3], in experiment [8], in experiment [9] and in experiment [11]. In addition, the activation is -0.987% (inactive) in experiment [7] and 0.595% (inactive) in experiment [14]. For the same compound, in experiment [10], the max response was 6.88%.
`Cc1ccc(N)c(C)c1`: the Potency result in experiment [1], in experiment [2], in [4], in [5], in [6] and in experiment [12] was “inactive” throughout. Further, the Potency entry in [17] and in experiment [15] was “inactive” throughout. Besides, the result in experiment [3], in experiment [8], in experiment [11] and in [16] was inactive. Besides, the activation is -0.661% (inactive) in experiment [7] and -0.367% (inactive) in [18]. For the same compound, in [10], the max response came out at 14.7%.
Consider `Cc1cnc[nH]1`, for which the Potency result in experiment [1], in experiment [4], in experiment [5], in [6], in experiment [13] and in [15] was “inactive” each time. Further, the activation in experiment [7] is -8.66% (inactive); in experiment [14], -0.55% (inactive); in experiment [18], 1.06% (inactive). Besides, the call in experiment [8], in experiment [9] and in experiment [16] was inactive.
As for `Oc1cc(Cl)ccc1Cl`, the Potency entry in experiment [1], in experiment [2], in experiment [4], in experiment [5], in experiment [6] and in experiment [12] was “inactive” in each case. For the same compound, the Potency result in experiment [17], in experiment [13] and in [15] was “inactive” in each case. In addition, the compound was called inactive in [3], in [8], in [9] and in [11]. Further, the activation in experiment [7] is 0.0862% (inactive) and 2.52% (inactive); in [14], -0.753% (inactive) and -0.792% (inactive); in experiment [18] it was -0.282% (inactive) and -1.1% (inactive). Besides, in [10], the max response was 32.2% and -9.59%.
Regarding `c1ccc(NNc2ccccc2)cc1`, the Potency entry in experiment [1], in experiment [2], in experiment [4], in [5], in [6] and in [13] was “inactive” in each case. For the same compound, the Potency result in experiment [15] was “inactive”. The compound was called inactive in [3], in experiment [8], in [9] and in [11]. Further, the activation in experiment [7] is 1.14% (inactive) and -8.47% (inactive); in experiment [14], 0.182% (inactive) and 3.71% (inactive). In addition, in experiment [10], the max response is 13.2% and 5.7%.
With `O=[N+]([O-])c1ccc(Cl)c(Cl)c1Cl`, the activity change, negative = cytotoxicity in experiment [1] was -117% (active). Besides, the Potency entry in experiment [2], in experiment [5], in experiment [6], in experiment [19], in [20] and in experiment [17] was “inactive” throughout. Besides, the Potency result in experiment [15] is “inactive”. The call in experiment [9], in experiment [11] and in [16] was inactive. Besides, the max response in [10] was -19.7%. In addition, the activation is 0.972% (inactive) in experiment [14] and -1.85% (inactive) in [18].
As to `CC12CC1(C)C(=O)N(c1cc(Cl)cc(Cl)c1)C2=O` (configuration not stated), the Potency entry in [1], in experiment [2], in experiment [4], in experiment [5], in experiment [6] and in experiment [12] was “inactive” each time. Moreover, the Potency entry in [17] was “inactive”. The compound was classed as inactive in [3], in [8], in experiment [9], in experiment [11] and in experiment [16]. Further, the activation is -1.15% (inactive) and -3.35% (inactive) in [7]; -0.629% (inactive) and -1.26% (inactive) in [14]. The max response in experiment [10] is -1.5% and 19.3%.
For the compound `Nc1cccc(Cl)c1`, the Potency entry in experiment [1], in experiment [2], in experiment [5], in [6], in experiment [19] and in experiment [20] was “inactive” each time. The Potency entry in experiment [17], in experiment [13] and in experiment [15] was “inactive” in each case. In addition, the outcome in experiment [3], in [9], in [11] and in experiment [16] was inactive. The max response in experiment [10] worked out at 30.4%. Moreover, the activation in experiment [14] was -1.07% (inactive).
